Results: the supplement of paper PMC8387472

Experiments:
Test in all cases: fraction of 1-bp insertions among edited reads; higher = more 1-bp insertion outcomes
Conditions in all cases: mESC; 2uM; 72 h treatment, harvest day 5
[1] = compound: CNc1ccc([N+](=O)[O-])c(Nc2ccc3[nH]ncc3c2)n1
[2] = compound: CO[C@H]1/C=C/O[C@@]2(C)Oc3c(C)c(O)c4c(O)c(c(/C=N/N5CCN(C6CCCC6)CC5)c(O)c4c3C2=O)NC(=O)/C(C)=C\C=C\[C@H](C)[C@H](O)[C@@H](C)[C@@H](O)[C@@H](C)[C@H](OC(C)=O)[C@@H]1C [Rifapentine]
[3] = compound: COc1ccccc1-c1cc(Nc2cccc(CS(N)(=O)=O)c2)ncn1
[4] = compound: C[C@@H]1CN(CC(=O)Nc2ccc3c(c2)Cc2cccc(-c4cc(=O)cc(N5CCOCC5)o4)c2S3)C[C@H](C)O1
[5] = compound: Cc1cc(C)nc(SCC(=O)Nc2ncc(Cc3cccc4ccccc34)s2)n1
[6] = compound: Cc1ccc(C(=O)NCCCCCC(=O)Nc2ccccc2N)cc1
[7] = compound: NC(=O)c1ccc2nc(-c3ccc(Oc4ccc(Cl)cc4)cc3)[nH]c2c1 [Chk 2 inhibitor II (BML-277)]
[8] = compound: Nc1cc(F)ccc1NC(=O)c1ccc(CNC(=O)/C=C/c2cccnc2)cc1 [Tucidinostat (Chidamide)]
[9] = compound: Nc1nc2[nH]cc(CCc3ccc(C(=O)N[C@@H](CCC(=O)O)C(=O)O)cc3)c2c(=O)[nH]1 [Pemetrexed]
[10] = compound: Nc1ncnc2c1c(-c1cnc3[nH]ccc3c1)nn2C1CCCC1
[11] = compound: O=C1Cc2c([nH]c3ccc(Br)cc23)-c2ccccc2N1 [Kenpaullone]
[12] = compound: O=c1c(-c2ccc(O)cc2)coc2cc(O)cc(O)c12 [Genistein]
[13] = compound: O=c1cc(N2CCOCC2)oc2c(-c3ccc4c(c3)OCCO4)csc12
[14] = compound: S=c1[nH]cnc2nc[nH]c12 [Mercaptopurine (6-MP)]
[15] = compound: S=c1nc[nH]c2nc[nH]c12 [6-Mercaptopurine (6-MP) Monohydrate]
[16] = compound: CCn1c(=O)c(-c2ccc(Cl)cc2Cl)cc2cnc(Nc3ccc(N4CCNCC4)c(F)c3)nc21
[17] = compound: Cc1cccc(CC(=O)N2CCc3c2ccc(-c2cn(C)c4ncnc(N)c24)c3F)n1
[18] = compound: O=C(c1cccc(Cl)c1F)N1CCN(Cc2cccc(Nc3nccs3)n2)CC1

Row | Target | fraction of 1-bp insertions among edited reads [1] | fraction of 1-bp insertions among edited reads [2] | fraction of 1-bp insertions among edited reads [3] | fraction of 1-bp insertions among edited reads [4] | fraction of 1-bp insertions among edited reads [5] | fraction of 1-bp insertions among edited reads [6] | fraction of 1-bp insertions among edited reads [7] | fraction of 1-bp insertions among edited reads [8] | fraction of 1-bp insertions among edited reads [9] | fraction of 1-bp insertions among edited reads [10] | fraction of 1-bp insertions among edited reads [11] | fraction of 1-bp insertions among edited reads [12] | fraction of 1-bp insertions among edited reads [13] | fraction of 1-bp insertions among edited reads [14] | fraction of 1-bp insertions among edited reads [15] | fraction of 1-bp insertions among edited reads [16] | fraction of 1-bp insertions among edited reads [17] | fraction of 1-bp insertions among edited reads [18]
1 | 21.0 CGATTGAGAGTCAAACGGGCCAGAAAACTCCGGGAACGGGCCAGAAAACTCCGGGGCATGG | 0.026 | 0.0143 | 0.0287 | 0.0355 | 0.0108 | 0.0393 | 0.0251 | 0.0194 | 0.0119 | 0.0122 | 0.0245 | 0.0192 | 0.0417 | 0.0152 | 0.0297 | – | – | –
2 | 5.0 (DMSO control at this site: 1-bp insertion 0.214, MH deletion 0.567, edited 0.105) CGCTGACCCGAGACCTACGCGAACCGAAATCGGCGACCGGTGCGCAAGCAGGGCTGGCGTC | 0.261 | 0.208 | 0.267 | 0.477 | 0.232 | 0.217 | 0.208 | 0.257 | 0.184 | 0.293 | 0.277 | 0.203 | 0.187 | 0.27 | 0.272 | 0.179 | 0.252 | 0.277
3 | 16.0 (DMSO control at this site: 1-bp insertion 0.172, MH deletion 0.29, edited 0.05) CGGACTGCACACATGGGTAGGATCGTGCACGCGAGGTAGGATCGTGCACGCGAAGTTATTC | 0.225 | 0.14 | 0.213 | 0.32 | 0.169 | 0.149 | 0.191 | 0.172 | 0.149 | 0.218 | 0.198 | 0.144 | 0.19 | 0.165 | 0.166 | 0.169 | 0.208 | 0.178
4 | 40.0 (DMSO control at this site: 1-bp insertion 0.072, MH deletion 0.192, edited 0.189) GCGAATCAACTGTTCAACAACAGCAGCAGCCACCTGGAGGACTACAGTGGCCTGTCCGTGT | 0.0835 | 0.0737 | 0.076 | 0.124 | 0.0746 | 0.0721 | 0.0639 | 0.0778 | 0.0582 | 0.107 | 0.0742 | 0.0673 | 0.0807 | 0.0821 | 0.084 | 0.0675 | 0.0741 | 0.0793
5 | 26.0 (DMSO control at this site: 1-bp insertion 0.518, MH deletion 0.262, edited 0.026) AGGGCGCGCCCCACGCACTCTGCGGCAAGTCCCTCTGCGGCAAGTCCTCGGCCCGGAAGAC | 0.558 | 0.515 | 0.49 | 0.691 | 0.495 | 0.494 | 0.452 | 0.5 | 0.284 | 0.567 | 0.496 | 0.46 | 0.363 | 0.491 | 0.494 | 0.484 | 0.525 | 0.537
6 | 33.0 (DMSO control at this site: 1-bp insertion 0.008, MH deletion 0.771, edited 0.112) CATTAAGAGCAGCTGCCGGCCCCCAAGTGGACAGAGCTGGCCCTGCTGATTCAACAGTGCA | 0.0311 | 0.0305 | 0.0177 | 0.036 | 0.0245 | 0.0214 | 0.0295 | 0.0189 | 0.0161 | 0.0263 | 0.0243 | 0.0314 | 0.0159 | 0.0358 | 0.0255 | 0.0229 | 0.0211 | 0.0349
7 | 17.0 (DMSO control at this site: 1-bp insertion 0.112, MH deletion 0.348, edited 0.058) CCATAGCGCGATAAATATGACGGCTCATCCTGTATGACGGCTCATCCTGTATCAACTGTCC | 0.165 | 0.136 | 0.158 | 0.354 | 0.14 | 0.15 | 0.14 | 0.168 | 0.0727 | 0.193 | 0.166 | 0.119 | 0.172 | 0.17 | 0.144 | 0.166 | 0.124 | 0.111
8 | 7.0 (DMSO control at this site: 1-bp insertion 0.128, MH deletion 0.374, edited 0.098) TACTCAACCGAGACCTACGCGAACCGAAATCGTATGCCGGTGCGCAAGCAGGGCTGGCGTC | 0.166 | 0.135 | 0.154 | 0.226 | 0.137 | 0.144 | 0.131 | 0.174 | 0.0646 | 0.128 | 0.156 | 0.12 | 0.16 | 0.145 | 0.197 | 0.111 | 0.141 | 0.15
9 | 27.0 CCAGAATTAGAACATATCATCTGGACCCTTTTCCATCTGGACCCTTTTCCAGCACACCCTG | 0.13 | 0.109 | 0.108 | – | 0.124 | 0.149 | – | 0.137 | – | 0.169 | 0.146 | 0.183 | 0.158 | 0.141 | 0.187 | – | – | –
10 | 32.0 (DMSO control at this site: 1-bp insertion 0.03, MH deletion 0.85, edited 0.898) AGAAGTCCAGGATCAGGGGGACTGGGGTCGGGAGGGTGGGGCAGGAAGGAAGCCAGAATCA | 0.0188 | 0.0121 | 0.012 | 0.0185 | 0.018 | 0.0164 | 0.0134 | 0.0163 | 0.0205 | 0.0205 | 0.0214 | 0.0197 | 0.0144 | 0.0169 | 0.0198 | 0.0112 | 0.0245 | 0.0247
11 | 23.0 AGAACAAAGCGCTCATATAACGATATGGGGGGTTATGGGGGGTTGAATTGCTTCAGCACGA | 0.00131 | – | – | – | – | – | – | – | – | – | – | – | – | – | – | – | – | 0.008
12 | 28.0 (DMSO control at this site: 1-bp insertion 0.035, MH deletion 0.77, edited 0.142) TGGTTCTTCCTTTGTAGAGAGTGTTCATCTGGGAATCTGGGACTTGGATGAGACAATCATT | 0.0402 | 0.0344 | 0.0432 | 0.078 | 0.0369 | 0.0388 | 0.0349 | 0.0493 | 0.0369 | 0.0494 | 0.0461 | 0.032 | 0.0316 | 0.0428 | 0.0506 | 0.029 | 0.0456 | 0.0462
13 | 46.0 TTAAGAGCAATGTTCACGCAACTTGAAATTATATCTGTGGTCTTCAAATTGTCTTTTGTCA | 0.243 | 0.165 | – | – | – | 0.222 | – | 0.178 | 0.309 | 0.0621 | – | 0.25 | – | – | 0.17 | – | – | –
14 | 41.0 (DMSO control at this site: 1-bp insertion 0.022, MH deletion 0.754, edited 0.115) AAAGAGACAGCAGGTATGAATCCATCTTCCTGACCCTTGGGACCAGCCGGGGCAGTGAAGC | 0.0181 | 0.018 | 0.0187 | 0.0495 | 0.0288 | 0.0318 | 0.0265 | 0.0195 | 0.0232 | 0.0155 | 0.0338 | 0.0158 | 0.0195 | 0.0292 | 0.0487 | 0.0239 | 0.0382 | 0.0392
15 | 3.0 (DMSO control at this site: 1-bp insertion 0.109, MH deletion 0.149, edited 0.09) TGCTAGCGCCCCCACAAAGCGGACCAGCCAGCACTATAGGGAATAAGGCCAACTTGCACCC | 0.124 | 0.133 | 0.13 | 0.244 | 0.144 | 0.112 | 0.121 | 0.123 | 0.184 | 0.227 | 0.104 | 0.116 | 0.13 | 0.15 | 0.0992 | 0.126 | 0.15 | 0.152
16 | 25.0 (DMSO control at this site: 1-bp insertion 0.017, MH deletion 0.774, edited 0.143) GGGCCTGAATGGTGTGGACATCTACTCGCTGGTGAGCTGGTGACTGAAAACATTCAGTGGC | 0.0261 | 0.0237 | 0.0265 | 0.0481 | 0.0281 | 0.0223 | 0.0214 | 0.0363 | 0.0305 | 0.0264 | 0.0271 | 0.0281 | 0.0315 | 0.0245 | 0.0323 | 0.0225 | 0.0292 | 0.0219
17 | 34.0 (DMSO control at this site: 1-bp insertion 0.184, MH deletion 0.385, edited 0.103) ATTATAGGACCCTGAGGGAGCAGAGATGTGGGAATGGGGGCCGAGCCAATTGTGATGTAAG | 0.199 | 0.159 | 0.169 | 0.361 | 0.165 | 0.208 | 0.148 | 0.184 | 0.121 | 0.233 | 0.154 | 0.11 | 0.176 | 0.213 | 0.2 | 0.153 | 0.197 | 0.211
18 | 35.0 (DMSO control at this site: 1-bp insertion 0.01, MH deletion 0.72, edited 0.098) CCACTTTTAGAGAGGGTGAAAATCATCAGTTATCATCAGGGCAACAAATTGCTTTCTCCTA | 0.00485 | 0.0103 | 0.0267 | 0.125 | 0.0279 | 0.0384 | 0.0163 | 0.0535 | 0.0156 | 0.0183 | 0.0204 | 0.00956 | 0.0278 | 0.0333 | 0.0402 | 0.0264 | 0.0134 | 0.0381
19 | 39.0 (DMSO control at this site: 1-bp insertion 0.328, MH deletion 0.371, edited 0.204) CTGCACAGTCACTTAGGATAGGAGAAGATGATGTATAGGGTTTAGTGGGAGATGTTGCAAG | 0.466 | 0.39 | 0.442 | 0.804 | 0.396 | 0.384 | 0.404 | 0.487 | 0.395 | – | 0.572 | 0.372 | 0.355 | 0.407 | 0.417 | 0.383 | 0.463 | 0.45
